Experimental data from PubChem BioAssay.
A number with no mark means an inactive call. How the calls were made is not given here.

The molecules below were run against Pantothenate synthetase (Mycobacterium tuberculosis (strain ATCC 25618 / H37Rv)) (UniProt P9WIL5) (assay: Recombinant Mtb pantothenate synthetase (PanC) inhibitors, coupled enzyme, confirmatory (AID 375;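 further: 0% = full reaction with vehicle and 100% = no enzyme background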)). Details: coupled enzyme assay; at 10 µM, stronger effect = higher value.
Sequence of Pantothenate synthetase (Mycobacterium tuberculosis (strain ATCC 25618 / H37Rv)) (P9WIL5 whole entry, looked up): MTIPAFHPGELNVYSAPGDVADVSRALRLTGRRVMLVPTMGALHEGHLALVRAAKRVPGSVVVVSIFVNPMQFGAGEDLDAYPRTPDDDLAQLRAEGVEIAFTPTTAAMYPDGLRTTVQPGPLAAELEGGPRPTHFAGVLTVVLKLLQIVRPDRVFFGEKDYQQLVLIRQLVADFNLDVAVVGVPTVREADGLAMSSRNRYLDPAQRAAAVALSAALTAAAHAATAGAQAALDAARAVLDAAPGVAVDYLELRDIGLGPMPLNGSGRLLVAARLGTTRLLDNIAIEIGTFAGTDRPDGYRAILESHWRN

Q: With `N[C@@H](C(=O)N[C@@H]1C(=O)N2C(C(=O)O)=C(Cl)CS[C@H]12)c1ccccc1` as the molecule, how does the inhibition read?
A: 2%

Q: Which inhibition does the source give for `Cc1nn(Cc2ccccc2)c(C)c1NC(=O)c1cc(-c2ccco2)on1` here?
A: 3%

Q: For `Cc1cccc(NC(=O)CN(C)S(=O)(=O)c2ccccc2)n1`, which inhibition is on record?
A: 7%

Q: `O=C(Cn1ncc2c(=O)oc3ccccc3c21)Nc1nc2ccccc2s1` was tested. Which inhibition did it give?
A: 0%

Q: Which inhibition does the source give for `Cc1cc(NC(=O)CCC(=O)N(c2cccnc2)C(C(=O)NC2CCCC2)c2ccccc2F)no1` (centres undefined) here?
A: 0%

Q: How did the inhibition turn out when `Cc1ccc2ncnc(NCCCN3CCOCC3)c2c1` was run?
A: 1%

Q: Which inhibition does the source give for `COc1ccccc1CNC(=O)C1CCC(CNc2c(N3CCOCC3)c(=O)c2=O)CC1` (centres undefined) here?
A: 0%

Q: For `O=C1CC(c2ccccc2)CC(O)=C1C=NCCCN1CCOCC1` (centres undefined), which inhibition is on record?
A: 5%

Q: How did the inhibition turn out when `O=S(=O)(c1cccs1)N1CCN(Cc2nc3ccccc3s2)CC1` was run?
A: 0%

Q: For `Cc1ccc(-n2c(C)cc3c2CCCC3=O)cc1`, which inhibition is on record?
A: 0%

Q: With `COCC(C)NC(=O)NC(=O)c1ccc(Cl)cc1` (centres undefined) as the molecule, how does the inhibition read?
A: 0%

Q: With `Cc1ccc(C)c2[nH]c(=O)c(CCNC(=O)c3ccc(S(=O)(=O)N(C)C)cc3)cc12` as the molecule, how does the inhibition read?
A: 0%

Q: How did the inhibition turn out when `Cc1ccccc1N1OC2C(=O)N(c3ccc(F)cc3)C(=O)C2C1c1ccccn1` (centres undefined) was run?
A: 3%

Q: `Cn1cccc1-c1cc(C(=O)O)[nH]n1` was tested. Which inhibition did it give?
A: 0%

Q: How did the inhibition turn out when `O=C1CC(c2cccc(Cl)c2)CC(O)=C1C=NCCCO` (centres undefined) was run?
A: 9%

Q: With `CC(CC(=O)NC1CCSC1=O)c1ccccc1` (centres undefined) as the molecule, how does the inhibition read?
A: 0%

Q: `CCO/C([O-])=N/c1c[n+](N2CCOCC2)no1` was tested. Which inhibition did it give?
A: 0%

Q: How did the inhibition turn out when `O=c1cc(CSc2nnnn2-c2ccccc2)nc2scc(-c3ccccc3)n12` was run?
A: 3%

Q: For `Nn1c(SCC(=O)Nc2ccc3c(c2)OCO3)nnc1C1CC1`, which inhibition is on record?
A: 4%

Q: `Cc1cc(C(=O)Nc2nnc(C(F)(F)F)s2)no1` was tested. Which inhibition did it give?
A: 0%

Q: `CCn1nccc1C(=O)Nc1nccs1` was tested. Which inhibition did it give?
A: 5%

Q: With `CCC(=O)N1CCc2cc(Br)cc(S(=O)(=O)C3(C(=O)OC)CC3)c21` as the molecule, how does the inhibition read?
A: 0%

Q: Which inhibition does the source give for `CN1CCC(=C2c3ccccc3C=Cc3ccccc32)CC1` here?
A: 0%

Q: How did the inhibition turn out when `O=C(C(c1ccccc1)c1ccccc1)N1CCN(Cc2ccccn2)CC1` was run?
A: 0%

Q: `O=C(CN1CCN(c2ncccn2)CC1)Nc1ccccc1-n1cccc1` was tested. Which inhibition did it give?
A: 0%

Q: Which inhibition does the source give for `CCOc1cc(C(=O)NCc2nnc(SCC(=O)OC)n2C)cc(OCC)c1OCC` here?
A: 2%

Q: For `O=C(NCCCN1CCCC1=O)c1cccnc1`, which inhibition is on record?
A: 4%

Q: `N/C(=N/O)c1nc(N2CCCCC2)nc(N2CCCCC2)n1` was tested. Which inhibition did it give?
A: 0%

Q: For `COC(=O)C1C(=O)c2c([nH]c(C(=O)OCCOC(C)C)c2C)CC1C` (centres undefined), which inhibition is on record?
A: 0%

Q: How did the inhibition turn out when `CCC(=O)Nc1cccc(Br)c1` was run?
A: 2%

Q: Which inhibition does the source give for `COc1ccc(CN(C)CC(=O)c2c(N)n(Cc3ccccc3)c(=O)n(C)c2=O)c(OC)c1` here?
A: 0%

Q: `Cc1cc(=O)[nH]c(SCc2nc3ncccn3c2Br)n1` was tested. Which inhibition did it give?
A: 11%

Q: For `CCOC(=O)N1CCC(Nc2nc3ccccc3n3cnnc23)CC1`, which inhibition is on record?
A: 10%

Q: Which inhibition does the source give for `Cc1sc2nc(CN3CCN(S(=O)(=O)c4cccc5nonc45)CC3)[nH]c(=O)c2c1C` here?
A: 0%

Q: For `COc1ccc(C(=O)Nc2cccc(-c3nc4ncccc4o3)c2C)cc1OC`, which inhibition is on record?
A: 2%

Q: `O=C(O)CC1SC(=Nc2cccc(C(F)(F)F)c2)NC1=O` (centres undefined) was tested. Which inhibition did it give?
A: 0%

Q: With `COc1cc(-c2nc(S(=O)(=O)c3ccc(C)cc3)c(N(C)C)o2)cc(OC)c1OC` as the molecule, how does the inhibition read?
A: 3%

Q: For `CC1=C(C(=O)Nc2ccccc2)C(c2ccco2)C(C#N)=C(SCC(=O)Nc2cccc(C)c2C)N1` (centres undefined), which inhibition is on record?
A: 1%

Q: How did the inhibition turn out when `O=C(CN1CCOCC1)N1CCCc2c1c(=O)oc1ccc(OCc3ccccc3)cc21` was run?
A: 4%
